40 sequences from the supplement of paper PMC6555819 can be followed below.

The experiment concerns VDR:RXRa (NR concentration 270 nM, RXRa partner concentration 90 nM). Kind of experiment: PBM binding z-score (relative to random genomic background probes); higher = stronger binding; sequences stand for … in GC…GCGATTGACAGCGTAGAATGAAGG
The method, then: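 Protein-binding microarray (Agilent 4x180K custom design, double-stranded 60-nt probes: 5' GC cap, 34-nt variable region, 24-nt constant primer region; full probe sequence given). Purified or IVT nuclear receptor:RXRα heterodimers (3:1 NR:RXRα, mostly 270:90 nM) or homodimers were incubated for 1 h in PBS with 2% milk and no ligand, then detected with Alexa488 antibodies. Fluorescence from o1-orientation probes (~5 replicates averaged) was converted to z-scores against 500 random hg19 background probes. Variable regions are seed direct-repeat (DR0–DR5) sites, all their single-nucleotide variants and half-site ablations.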
Turning to AGTCAACGTTCACTAGGTAACGTAAGATTCAGCT, the PBM binding z-score is -0.186.

Regarding ACTAGCAGGCCAAGTTTGGGTCCCTCAAACAAAG, the PBM binding z-score was -0.796.

Take GCTTTTAGTTGAAAGGGCAACCGAATGATTCTCG: the PBM binding z-score was 0.313.

In turn, TCATATAGGTAATCCAGGTGAAAGTCGGCATCTA registered a PBM binding z-score of 1.1.

CCTCGGAGGACAACAGGAGGTCAGAGTTGCCAGA: the PBM binding z-score is 1.97.

Sequence ATCGAAAGGTCGGGGTGAGTATAGAGAAAGGGAA returned a PBM binding z-score of 3.1.

In the case of CCGTCTGGGGCATAAGGTTACCATAAGCCAGCCC, the PBM binding z-score was found to be 0.256.

Sequence CCGAGTAGGTTATGGGGCATCCAGGCAACGGTGA displayed a PBM binding z-score of -0.0665.

The sequence CAAACTAGGTCAAAGGTCAAAGTGGAGCCAACCA displayed a PBM binding z-score of 6.72.

On to TCATATAGGTAATACAGGTGAAAATCGGCATCTA, for which the PBM binding z-score was 1.32.

CACACTAGGTCACGAAAGGTCAAAGTCGAATGAC came in with a PBM binding z-score of 7.02.

The sequence AGTTAAAGTTCATCTAGGTAACGTAAGATATGCT yielded a PBM binding z-score of 4.42.

The sequence CCAGACATGTGAAAGGTAACTCAGTCTGGTACGC had a PBM binding z-score of 0.207.

Consider AGAATGAGGTTATTAAGATCAGTGAATTGCGGTC, for which the PBM binding z-score came to 2.5.

The sequence TCTATTAGTTGAAGGGCAACAGACGAGTCCGTTT displayed a PBM binding z-score of 1.01.

The sequence CCTTCTGGGCCATCAGGTCATTGATATCAACGTT had a PBM binding z-score of 1.81.

For CCTTACGGGTCACTTCAGGTTATAGCATCGGAGT, the PBM binding z-score came to 4.22.

CGAACTAGGTCAAGGTCAAAGTCGGTTTGTGCCA registered a PBM binding z-score of 4.97.

TCGTATAGGTAAAGGTGAAAGTCGAACGATATGA returned a PBM binding z-score of 0.788.

Sequence CCTAGCAGGCCCATCTGGGTCACTCAAGGCTTGA yielded a PBM binding z-score of -0.0613.

For the sequence ATCTCTAAGTAAGACTCAGTTCAGTGAAGAACGC, the PBM binding z-score turned out to be 0.712.

Take ACTATTAGTTGACTTAGGGCAGCCGATACGACGC: the PBM binding z-score came to 0.0476.

Turning to CCTACTGGGCCATCATGTCATTGATATCAACGTT, the PBM binding z-score was determined as 0.0429.

In turn, CGAACTAGGTCAAGGACAGTGCATCTCCGCACGC showed a PBM binding z-score of 2.39.

Regarding TCTTGTAGATCAAAGGTTAATAAAGCCGAAGCCT, the PBM binding z-score was determined as 1.55.

The sequence AGTCAAAGTTCAGGACGAGGCAACGTAAAGCACG returned a PBM binding z-score of 1.93.

Take GGAACGAGTGCATTCGAGTTGATAGCATGGCGAT: the PBM binding z-score amounted to 2.95.

GCGACTGGGGAATCAGCAGGTTACCATAACTTAA came in with a PBM binding z-score of -0.497.

As to TCTAGCAGGCCAGAGGATCACTCAAGAGGTACGG, the PBM binding z-score was -0.662.

The sequence CCAGACAGGTGAAAGGTAACTGAGTCTGGTACGC returned a PBM binding z-score of 0.972.

In the case of TCTTGTAGATCACTAGAGGTTAAGAAAGTGCGCT, the PBM binding z-score was 2.06.

As to GTACCAATGTGAATAGGTCGTTGATGAGTAGGCG, the PBM binding z-score is -0.000523.

In turn, TCTTATAGATCAGCAGGTTAAGAAAGCTGGCCAA showed a PBM binding z-score of 0.455.

The sequence AGAATGAGGTTATACGTGGATCAGGGAAGAAAGT displayed a PBM binding z-score of 1.56.

Sequence CGAACGAGGGCACGAGTTGATAGCAAATGCCGAT came in with a PBM binding z-score of 1.97.

For the sequence AGAACGAGGGCAATGACTTGATAGCACGGGTGGC, the PBM binding z-score was found to be 0.34.

In the case of ACTTTTAGTTGAGACGAGGGCAACCGATAGGTTG, the PBM binding z-score is 0.832.

Sequence CGTCCAAGGTCAGAGATGTCAGTGAATGCCGAGT yielded a PBM binding z-score of 3.64.

Turning to AGAATGAGATTATACGTAGATCAGGGAAGAAAGT, the PBM binding z-score is -0.367.

Sequence ATATGTAGGTTAGCTGGGGTAATTCAGACTAGGC gave a PBM binding z-score of 0.945.
